# The supplement of paper PMC6555819
# Legend:
# Assay in all cases: PBM binding z-score (relative to random genomic background probes); higher = stronger binding; sequences stand for … in GC…GCGATTGACAGCGTAGAATGAAGG
# [1] = system: PPARg:RXRa DBDmut IVT, anti-RXR (DBD mutation: RXRa K156A/R161A, NR concentration 270 nM, RXRa partner concentration 90 nM)
# Summary of the method: (§1)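 Scanned fluorescence from custom Agilent 4×180K protein-binding microarrays was regression-normalized. Binding z-scores use random background probes as reference. Ligand-free nuclear receptor dimers were incubated on the arrays for 1 h and detected with antibodies against each partner (one per run).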
# [2] = system: PPARg:RXRa IVT, anti-PPARg (NR concentration 270 nM, RXRa partner concentration 90 nM)
# Summary of the method: as §1
# [3] = system: PPARg DBDmut:RXRa IVT, anti-PPARg (DBD mutation: PPARg1 K132A/R137A, NR concentration 270 nM, RXRa partner concentration 90 nM)
# Summary of the method: as §1
# [4] = system: PPARg DBDmut IVT, anti-PPARg (DBD mutation: PPARg1 K132A/R137A, NR concentration 270 nM)
# Summary of the method: as §1
# [5] = system: PPARg homodimer (NR concentration 180 nM)
# Summary of the method: as §1
# [6] = system: PXR:RXRa (NR concentration 270 nM, RXRa partner concentration 90 nM)
# Summary of the method: as §1
# [7] = system: PXR homodimer (NR concentration 270 nM)
# Summary of the method: as §1
# [8] = system: RARa:RXR (NR concentration 270 nM, RXRa partner concentration 90 nM)
# Summary of the method: as §1
# [9] = system: RARa homodimer (NR concentration 270 nM)
# Summary of the method: as §1
# [10] = system: RARb:RXRa (NR concentration 270 nM, RXRa partner concentration 90 nM)
# Summary of the method: as §1
Sequence,PBM binding z-score [1],PBM binding z-score [2],PBM binding z-score [3],PBM binding z-score [4],PBM binding z-score [5],PBM binding z-score [6],PBM binding z-score [7],PBM binding z-score [8],PBM binding z-score [9],PBM binding z-score [10]
CAAACTAGGTCAAGAGGTCGAAGTCCGCTTCCCG,8.31,7.97,1.18,0.351,3.87,3.56,0.441,4.93,1.54,4.44
GCTGCTAGGTCAACTGATGGTCAGCTTAAGCTCG,5.04,4.2,-0.326,-0.587,2.5,1.85,-0.712,3.1,-0.0481,4.24
AGAACGAGGGCAATGAGTTGATAGAACGGGTGGC,3.29,2.76,0.559,-0.194,0.0958,1.47,4.31,0.324,-0.124,1.83
TGAATGAGGATATAAGATCAGGGAACGTTGCAAA,-0.556,0.057,0.56,0.888,0.688,-0.114,0.099,0.0893,0.416,-0.402
AGTCAAAGTTCTGGACGAGGTAACGTAAAGCACG,-0.983,0.272,0.288,0.0438,-0.146,-0.238,-0.479,0.0945,0.0553,0.168
TCTCGTAGGACACGAAAGGTCAGAGCTCGACATC,1.81,1.71,-0.191,0.17,3.44,3.94,0.393,4.37,1.1,4.02
GCTAGCAGGCCATTTGGGTCACTCAGTGACGGGC,1.94,2.44,-0.601,-0.52,-0.213,0.3,-0.321,0.684,-0.725,1.44
CTCGAAAGGTCGGGCTCAGGTGAGTATACCAAAC,0.601,1.13,0.0395,-0.176,1.13,1.64,-0.297,2.71,0.232,3.36
CCTAGTCGGTCAGGAGGTCACACACCGGATATGA,2.85,4.85,0.312,0.324,4.25,4.34,1.2,5.23,2.27,4.25
CGTCAAAGTTCAACTAAGGTAACCTAAAGCACGC,0.618,2.35,0.979,1.12,5.46,6.07,4.78,5.01,2.75,5.31
CCTAGCAGGCTAATCTGGGTCACTCAAGGCTTGA,4.46,5.23,0.678,0.0667,0.493,0.328,-0.671,1.34,-0.634,1.07
CCTACTGGGCCAAAAAGGTCATCGATGCCGATAA,3.54,4.4,-0.683,0.00778,3.39,4.69,1.58,5.26,2.06,4.53
CGTACAAGGTCAATGCTAGGTCAGTGAAAGCATT,4.05,4.92,0.909,0.378,5.84,5.07,2.03,6.46,2.18,5.33
CGAACTAGGTCATTGACAGGACAGAGAATAGTAA,8,8.14,4.58,3.51,2.33,1.5,-0.262,2.19,0.528,3.65
AGAATGAGGTTACCAAAGACCAGGGAAACGCTTG,3.86,3.33,0.85,0.62,0.291,1.22,-0.349,2.06,-0.134,2.11
TCTAGTTGGCCAAAGGTCACACACTCGAAATGCG,2.73,5.56,0.249,0.877,6.18,5.82,1.45,6.89,3.8,4.93
GCTAGCAGGCCATTTGGGTAACTCAATGACGGGC,1.07,0.155,-0.238,-1.22,-0.806,-0.696,-0.721,-0.454,-1.37,-0.258
TAGCCTAGGTCATGCGGGCCAGTAGAGTGTCGGC,1.93,2.8,-0.889,-0.693,0.316,1.39,-0.448,2.37,-0.56,3.75
CGAACTAGGACAAGGACAGTGAATCTCCGCACGC,5.04,3.15,0.0656,0.471,0.000634,-0.249,-0.177,0.0939,-0.389,0.708
CCTAGTTGGGCAAGGTCACACACGCTATAGGTAC,0.83,2.2,0.202,0.558,2.56,3.9,1.13,4.04,1.63,3.91
CGTCCAAGGTCAGAGAGGTCAGTGGATGCCGAGT,2.81,3.74,0.146,0.0263,3.71,6.17,11.7,5.33,0.8,5.38
AATACAGGGTCTTCGTAGGCCAGAGTACGCACAG,0.0875,0.764,0.236,0.68,-0.584,-0.0215,-0.304,0.585,0.404,0.544
TAGCCTAGGTCAGATCAGGCCAGTATACGCTATA,0.459,1.56,0.119,-0.493,0.306,2.07,-0.691,1.21,-0.581,2.93
CAAACTAGGTCACGAAAGGTCAAAGGCGAATGAC,8.48,9.08,4.73,2.51,5.53,7.28,2.45,8.15,3.08,5.86
TAGCCTACGTCATTCAGGGGCCAGTATAGAAAGC,-0.459,-0.0447,0.682,0.371,0.00959,-0.22,-0.62,-0.258,-0.456,0.27

Sequence,PBM binding z-score [1],PBM binding z-score [2],PBM binding z-score [3],PBM binding z-score [4],PBM binding z-score [5],PBM binding z-score [6],PBM binding z-score [7],PBM binding z-score [8],PBM binding z-score [9],PBM binding z-score [10]
GGGACGAGGGCAAAGTTGATAGCATCTGTCGACG,2.42,3.76,0.246,0.748,1.07,1.44,0.491,1.48,0.362,2.46
AGTCAAAGTTCAGGACGTGGTAACGTAAAGCACG,-0.468,1.64,0.643,0.0633,1.68,2.15,0.643,1.86,0.703,4.15
GCTATTAATTGAAAGGGCAACCGAATGATTCTCG,0.162,0.122,-0.051,-0.0832,1.66,0.52,1.04,0.517,2.31,2.02
TCTCGGAGGACAGGAAGGTCAGAGCTTTCCAGAG,1.52,0.389,-1.38,-1.7,0.357,1.36,-0.0214,1.42,0.192,2.76
ACTATTAGTTGAGACGAGGACAACCGATAGGTTG,0.000503,0.208,0.291,0.661,0.842,0.431,0.155,1.33,0.918,0.366
GGCACGAGGGCAAAGTTGATAGCATCTGTCGACG,2.51,2.98,-0.61,-0.775,0.977,1.11,0.289,1.56,-0.644,2.54
ATCGAAAGGTAGAAGGTGAGTATACCCACCCGAA,-0.39,0.667,1.35,-0.025,0.231,0.0568,0.241,0.388,0.608,0.615
TCTCGCAGGCCAGAGGGTCACTCAAGAGGTACGG,0.998,0.394,-0.712,-0.719,0.381,1.62,-0.348,2.25,-0.311,2.45
TCATATAGGTAAATGCTAGGTGAAAGCCCGATCT,3.61,2.73,0.828,0.941,0.598,0.505,-0.0207,1.05,0.798,0.444
CAAACTAGGTCAAGTTCAAAGTCGGTTTGTGCCA,8.65,8.81,3.54,4.23,3.54,5.1,6.98,3.97,1.55,4.88
CAAACTAGGTCACCGGAAGGTCAAGGTCCGCATG,8.67,8.88,2.07,0.589,8.45,5.6,1.49,7.28,2.79,5.37
GGAACGAGGGCAGTCGAGTTGATAGCATGGCGAT,2.24,1.29,-0.319,-0.59,-0.872,1.83,-0.252,-0.0532,-0.989,1.77
TCGAGTAGGTTAGTGGGGGCATTCAGCCAACATA,3.24,4.33,4.17,4.96,1.66,2.68,1.78,1.76,0.673,1.39
ACTATTAGTTGAGACGAGGTCAACCGATAGGTTG,0.226,2.11,0.554,1.21,2.65,5.3,2.57,4.97,1.07,3.52
ACTCGGAGGACAAAGGTCAGAGCCACGCCAGTGA,0.449,3.88,0.243,0.0578,3.83,4.03,0.202,5.5,1.68,4.73
CCAGACTGGTGAGAAGGTAACTCAGCCTCGATTA,-0.548,-0.378,-1.06,-0.669,0.4,-0.321,-0.553,-0.228,-0.0331,-0.455
ACTCGGAGGACAAAGGTCAGCGCTACGCCAGTGA,0.977,3.82,0.281,-0.509,4.7,3.99,0.485,5.21,1.94,4.73
CCTCGGATGACAGAAGGTCAGAGCTGTCCGCTTT,0.0182,-0.0257,-1.19,-1.32,1.51,1.5,0.235,1.85,0.773,2.59
TCTAGCAGGCCAGAGGGCCACTCAAGAGGTACGG,0.914,-0.0389,-0.285,-0.851,-0.331,-0.535,-0.284,-0.732,-0.342,0.248
TCATCTAGGTAAAGGTGAAAGTCGAACGATATGA,4.03,4.69,1.07,0.677,1.57,0.89,0.0192,1.61,0.277,2.05
CATTCAGGGTCAGCTAGGCCAGAGTAGGGACGGC,1.6,3.11,2.17,0.968,1.47,2.74,0.0308,3.58,0.262,4.42
GCTATTAGTTGAAAGGGCAACCGAATGATTCTCG,0.456,1.11,0.0571,0.432,1.15,0.708,0.108,1.38,0.652,2
TCTATTACTTGATTAGGGCAACCGAAACAGCGGA,2.08,1.45,0.681,1.58,0.91,0.583,0.132,0.779,1.04,0.983
CCTCGGAGGACAGAGGGTCAGAGCTGTCCGCTTT,-0.421,0.141,-1.61,-1.81,0.33,0.62,-0.49,1.14,-0.305,2.22
